Experimental data taken from PubChem BioAssay (Tox21).
Results filed as inconclusive are left out. Activity calls are given as the source filed them. Calls follow the shape of the dose curve; as a rule, active = well fitted curve in the direction sought with a large enough effect in the repeat runs; inconclusive = weak or mixed curves; inactive = no such curve, though single readings can be large; an effect the other way counts as inactive or inconclusive. Positions of bridges follow the written chain, without caps; N, C: chain ends. Non-standard residues stand in square brackets, D forms with d. Residues, ends and D or L forms follow the SMILES beside them. hArg = N=C(N)NCCCC[C@H](N)C(=O)O; Mpa = O=C(O)CCS

How the values were obtained:
[1] = target: Nuclear receptor subfamily 1 group I member 2 (Homo sapiens) (UniProt O75469); assay: Human pregnane X receptor (PXR) small molecule agonists, qHTS assay (AID 1346982); also: nearly all actives have a fitted effect of over 35% in size; also: potency is read from the fitted curve at half-maximal effect
How it was run: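 PXR-Luc HepG2 reporter cells (CYP3A4-driven luciferase) in 5% charcoal-stripped FBS medium, plated 5 h before compound addition, then treated 24 h at 37C. Luciferase read by ONE-Glo luminescence after 30 min at room temperature.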

[2] = target: Nuclear receptor subfamily 1 group I member 2 (Rattus norvegicus) (UniProt Q9R1A7); assay: Rat pregnane X receptor (rPXR) activation by small molecules, qHTS assay (AID 1346983); details: rPXR luciferase reporter cells, One-Glo luminescence, 24 h; active compounds read high; also: nearly all actives have a fitted effect of over 20% in size
How it was run: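 Luminescent readout (One-Glo luciferase, 30 min room temperature) followed 24 hr compound treatment at 37 C of rPXR cells plated 2,000 per well and preincubated 5hr; qHTS format with compounds delivered in DMSO.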

[3] = target: Nuclear receptor subfamily 1 group I member 2 (Homo sapiens) (UniProt O75469); assay: Human pregnane X receptor (PXR) activation by small molecules, qHTS assay (AID 1346985); also: nearly all actives have a fitted effect of over 40% in size; also: potency is read from the fitted curve at half-maximal effect
How it was run: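 DPX-2 cells (HepG2 co-transfected with a PXR response element and a CYP3A4-promoter luciferase construct) were seeded at 2,000 per well, rested 5 hr at 37C, then exposed to DMSO-dissolved compounds for 24 hr. Activation was read as luciferase luminescence.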

[4] = target: Cytochrome P450 2D6 (Homo sapiens) (UniProt P10635); assay: Cytochrome P450 Family 2 Subfamily D Member 6 (CYP2D6) small molecule antagonists: luciferase reporter qHTS assay (AID 1671196); also: nearly all actives have a fitted effect of over 50% in size; also: potency is read from the fitted curve at half-maximal effect; as to activity change, negative = inhibition: series mostly up to about 120 µM
How it was run: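 Cell-free P450-Glo system: CYP2D6 with proluciferin substrate was pre-incubated with compound for 10 min, then reacted with NADPH regeneration for 1 h at room temperature. Luciferin product was detected after 20 min, and data were reported as relative luminescence units.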

[5] = target: Cytochrome P450 2C9 (Homo sapiens) (UniProt P11712); assay: Cytochrome P450 Family 2 Subfamily C Member 9 (CYP2C9) small molecule antagonists: luciferase reporter qHTS assay (AID 1671198); also: nearly all actives have a fitted effect of over 50% in size; also: potency is read from the fitted curve at half-maximal effect; as to activity change, negative = inhibition: series mostly up to about 120 µM
How it was run: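 Enzyme-substrate mix preincubated with compound 10 min at room temperature; reaction started with NADPH regeneration solution, 1 h 37C. Luminescent luciferin product read after 20 min detection reagent.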

[6] = target: Cytochrome P450 1A2 (Homo sapiens) (UniProt P05177); assay: Cytochrome P450 Family 1 Subfamily A Member 2 (CYP1A2) small molecule antagonists: luciferase reporter qHTS assay (AID 1671199); also: nearly all actives have a fitted effect of over 50% in size; also: potency is read from the fitted curve at half-maximal effect; as to activity change, negative = inhibition: series mostly up to about 120 µM
How it was run: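 P450-Glo CYP1A2 enzyme–proluciferin substrate mix with compound 10 min at room temperature, then NADPH regeneration 1 h at room temperature. Luciferin detection reagent added, luminescence read after 20 min; furafylline positive control.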

[7] = target: Voltage-gated inwardly rectifying potassium channel KCNH2 (Homo sapiens) (UniProt Q12809); assay: Human Ether-a-go-go-Related Gene (hERG) channel small molecule antagonists: fluorescence cell-based qHTS assay (AID 1671200);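 also: hERG-expressing U2OS cells given a thallium stimulus after FluxOR II dye loading; series mostly up to about 77 µM; nearly all actives have a fitted effect of over 50% in size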
How it was run: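 Cell line hERG-U2OS; dye FluxOR II, 1 h RT dark; Tl+ stimulus; ex 480/em 540 nm, read each second for 2 min.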

[8] = target: Cytochrome P450 3A4 (Homo sapiens) (UniProt P08684); assay: Cytochrome P450 Family 3 Subfamily A Member 4 (CYP3A4) small molecule antagonists: luciferase reporter qHTS assay (AID 1671201)
How it was run: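 Room-temperature assay throughout: 10 min compound–enzyme/substrate preincubation, 1 h reaction after NADPH regeneration solution, 20 min detection. Luciferin formed from proluciferin substrate is quantified by luminescence.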

[9] = target: Cytochrome P450 2C19 (Homo sapiens) (UniProt P33261); assay: Cytochrome P450 Family 2 Subfamily C Member 19 (CYP2C19) small molecule antagonists: luciferase reporter qHTS assay (AID 1671197); also: nearly all actives have a fitted effect of over 65% in size; also: potency is read from the fitted curve at half-maximal effect; as to activity change, negative = inhibition: series mostly up to about 120 µM
How it was run: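 Enzyme-substrate mix with proluciferin substrate (P450-Glo CYP2C19 system) preincubated with compounds 10 min at room temperature; NADPH regeneration solution added, 37C for 1 h; detection reagent stops reaction, luminescence read after 20 min. Ketoconazole positive control.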
% is scaled to controls: 0 for no effect and ±100 for the full control effect.

Nuclear receptor subfamily 1 group I member 2 (Rattus norvegicus), sequence (Q9R1A7 whole entry, looked up): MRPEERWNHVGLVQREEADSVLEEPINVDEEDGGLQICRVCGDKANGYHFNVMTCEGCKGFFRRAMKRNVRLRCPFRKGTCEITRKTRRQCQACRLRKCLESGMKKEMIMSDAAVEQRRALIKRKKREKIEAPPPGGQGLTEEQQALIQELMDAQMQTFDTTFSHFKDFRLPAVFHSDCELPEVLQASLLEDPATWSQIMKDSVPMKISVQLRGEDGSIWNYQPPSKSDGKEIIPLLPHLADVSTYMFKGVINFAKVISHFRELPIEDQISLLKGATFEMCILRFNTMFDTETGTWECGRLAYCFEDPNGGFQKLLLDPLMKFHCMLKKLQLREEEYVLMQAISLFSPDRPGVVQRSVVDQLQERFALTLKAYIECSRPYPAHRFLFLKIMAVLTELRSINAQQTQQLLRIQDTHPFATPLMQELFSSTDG
Cytochrome P450 2C19 (Homo sapiens), sequence (P33261 whole entry, looked up): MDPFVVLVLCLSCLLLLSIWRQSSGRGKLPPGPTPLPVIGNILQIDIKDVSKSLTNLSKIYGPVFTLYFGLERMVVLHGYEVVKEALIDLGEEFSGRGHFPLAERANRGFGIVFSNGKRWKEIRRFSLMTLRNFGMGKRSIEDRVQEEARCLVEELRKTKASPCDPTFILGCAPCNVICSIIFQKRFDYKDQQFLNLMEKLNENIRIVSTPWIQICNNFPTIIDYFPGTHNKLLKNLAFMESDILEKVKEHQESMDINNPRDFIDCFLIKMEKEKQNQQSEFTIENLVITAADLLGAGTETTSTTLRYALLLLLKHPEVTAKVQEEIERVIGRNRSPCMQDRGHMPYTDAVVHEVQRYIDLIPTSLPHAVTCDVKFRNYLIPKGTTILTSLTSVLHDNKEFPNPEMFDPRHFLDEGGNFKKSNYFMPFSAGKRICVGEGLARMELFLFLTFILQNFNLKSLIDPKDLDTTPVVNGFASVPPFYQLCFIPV
Nuclear receptor subfamily 1 group I member 2 (Homo sapiens), sequence (O75469 whole entry, looked up): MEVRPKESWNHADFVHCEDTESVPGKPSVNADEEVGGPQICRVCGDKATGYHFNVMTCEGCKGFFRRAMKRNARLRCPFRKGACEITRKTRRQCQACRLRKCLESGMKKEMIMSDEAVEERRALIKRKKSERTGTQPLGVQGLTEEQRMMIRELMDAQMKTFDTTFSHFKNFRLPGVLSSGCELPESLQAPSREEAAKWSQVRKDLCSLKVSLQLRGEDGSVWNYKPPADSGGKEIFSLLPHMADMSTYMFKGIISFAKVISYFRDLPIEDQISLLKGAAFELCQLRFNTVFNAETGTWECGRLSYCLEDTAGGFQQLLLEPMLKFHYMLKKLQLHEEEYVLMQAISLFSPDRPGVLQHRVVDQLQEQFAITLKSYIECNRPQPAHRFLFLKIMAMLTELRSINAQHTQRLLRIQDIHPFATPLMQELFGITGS
Cytochrome P450 2C9 (Homo sapiens), sequence (P11712 whole entry, looked up): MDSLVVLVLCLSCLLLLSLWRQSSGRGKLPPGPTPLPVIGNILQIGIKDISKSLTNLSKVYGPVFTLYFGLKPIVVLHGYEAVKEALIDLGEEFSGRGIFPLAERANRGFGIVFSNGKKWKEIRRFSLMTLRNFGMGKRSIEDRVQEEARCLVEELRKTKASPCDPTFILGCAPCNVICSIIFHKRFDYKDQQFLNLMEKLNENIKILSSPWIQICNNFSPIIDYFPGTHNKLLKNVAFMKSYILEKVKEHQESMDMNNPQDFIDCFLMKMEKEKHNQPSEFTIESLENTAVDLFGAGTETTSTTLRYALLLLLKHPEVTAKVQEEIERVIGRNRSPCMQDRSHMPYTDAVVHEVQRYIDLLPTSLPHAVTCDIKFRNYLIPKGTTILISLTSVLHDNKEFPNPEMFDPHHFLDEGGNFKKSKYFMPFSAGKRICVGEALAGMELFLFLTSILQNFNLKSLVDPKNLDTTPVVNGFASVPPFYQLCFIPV
Cytochrome P450 1A2 (Homo sapiens), sequence (P05177 whole entry, looked up): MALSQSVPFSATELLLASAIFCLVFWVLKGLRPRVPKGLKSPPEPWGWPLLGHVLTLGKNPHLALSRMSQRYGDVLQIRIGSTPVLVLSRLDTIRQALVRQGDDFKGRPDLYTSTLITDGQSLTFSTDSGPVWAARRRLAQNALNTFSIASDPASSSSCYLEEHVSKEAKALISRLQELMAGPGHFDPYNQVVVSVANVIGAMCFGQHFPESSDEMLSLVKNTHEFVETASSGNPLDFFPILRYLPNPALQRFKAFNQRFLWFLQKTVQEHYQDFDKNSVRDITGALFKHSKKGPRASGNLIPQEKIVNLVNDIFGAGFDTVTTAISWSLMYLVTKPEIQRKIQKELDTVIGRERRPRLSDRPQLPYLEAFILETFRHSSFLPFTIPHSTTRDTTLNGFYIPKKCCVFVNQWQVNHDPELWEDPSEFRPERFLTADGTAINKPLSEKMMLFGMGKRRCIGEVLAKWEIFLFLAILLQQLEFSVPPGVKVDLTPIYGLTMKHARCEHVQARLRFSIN
Cytochrome P450 3A4 (Homo sapiens), sequence (P08684 whole entry, looked up): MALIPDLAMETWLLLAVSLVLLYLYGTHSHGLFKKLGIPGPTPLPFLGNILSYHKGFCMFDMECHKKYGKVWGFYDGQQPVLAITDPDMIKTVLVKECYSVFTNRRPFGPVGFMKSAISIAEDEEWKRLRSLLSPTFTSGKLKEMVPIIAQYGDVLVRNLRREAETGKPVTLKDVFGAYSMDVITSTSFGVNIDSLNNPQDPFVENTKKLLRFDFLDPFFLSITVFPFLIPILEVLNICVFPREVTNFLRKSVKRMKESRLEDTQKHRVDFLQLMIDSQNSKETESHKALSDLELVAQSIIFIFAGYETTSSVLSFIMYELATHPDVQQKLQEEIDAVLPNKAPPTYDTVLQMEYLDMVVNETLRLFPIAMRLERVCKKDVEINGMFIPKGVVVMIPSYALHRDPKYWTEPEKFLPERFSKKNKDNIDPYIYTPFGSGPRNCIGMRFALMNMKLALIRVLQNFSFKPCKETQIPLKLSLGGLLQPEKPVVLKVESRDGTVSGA
Voltage-gated inwardly rectifying potassium channel KCNH2 (Homo sapiens), sequence (Q12809 whole entry, looked up): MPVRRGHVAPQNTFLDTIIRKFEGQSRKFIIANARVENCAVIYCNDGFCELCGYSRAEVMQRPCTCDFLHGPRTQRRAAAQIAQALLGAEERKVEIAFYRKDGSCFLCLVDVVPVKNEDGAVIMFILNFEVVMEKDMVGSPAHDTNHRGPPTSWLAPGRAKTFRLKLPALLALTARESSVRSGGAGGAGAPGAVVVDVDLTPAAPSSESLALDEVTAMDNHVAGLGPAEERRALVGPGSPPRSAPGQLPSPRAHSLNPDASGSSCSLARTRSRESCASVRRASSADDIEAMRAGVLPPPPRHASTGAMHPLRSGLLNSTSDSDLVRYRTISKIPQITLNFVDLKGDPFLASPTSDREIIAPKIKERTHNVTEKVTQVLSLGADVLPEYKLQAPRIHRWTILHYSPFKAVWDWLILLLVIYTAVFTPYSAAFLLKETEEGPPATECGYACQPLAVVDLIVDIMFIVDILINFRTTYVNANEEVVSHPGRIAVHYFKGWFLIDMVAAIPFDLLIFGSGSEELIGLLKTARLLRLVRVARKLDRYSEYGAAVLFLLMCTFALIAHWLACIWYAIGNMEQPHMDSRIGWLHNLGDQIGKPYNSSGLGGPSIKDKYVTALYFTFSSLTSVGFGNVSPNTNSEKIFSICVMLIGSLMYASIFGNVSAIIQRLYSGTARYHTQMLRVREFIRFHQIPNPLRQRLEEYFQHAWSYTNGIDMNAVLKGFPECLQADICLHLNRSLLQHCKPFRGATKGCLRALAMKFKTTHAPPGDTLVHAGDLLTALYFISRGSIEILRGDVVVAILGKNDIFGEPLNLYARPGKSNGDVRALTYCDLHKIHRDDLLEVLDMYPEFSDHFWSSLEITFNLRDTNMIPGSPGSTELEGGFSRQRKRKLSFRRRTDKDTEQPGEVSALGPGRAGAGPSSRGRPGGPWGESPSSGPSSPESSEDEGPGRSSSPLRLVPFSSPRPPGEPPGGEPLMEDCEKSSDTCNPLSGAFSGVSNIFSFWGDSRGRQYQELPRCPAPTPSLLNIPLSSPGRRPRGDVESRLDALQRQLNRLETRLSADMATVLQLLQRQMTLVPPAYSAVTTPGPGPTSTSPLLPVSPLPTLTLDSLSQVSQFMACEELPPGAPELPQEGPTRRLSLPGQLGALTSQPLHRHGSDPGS
Cytochrome P450 2D6 (Homo sapiens), sequence (P10635 whole entry, looked up): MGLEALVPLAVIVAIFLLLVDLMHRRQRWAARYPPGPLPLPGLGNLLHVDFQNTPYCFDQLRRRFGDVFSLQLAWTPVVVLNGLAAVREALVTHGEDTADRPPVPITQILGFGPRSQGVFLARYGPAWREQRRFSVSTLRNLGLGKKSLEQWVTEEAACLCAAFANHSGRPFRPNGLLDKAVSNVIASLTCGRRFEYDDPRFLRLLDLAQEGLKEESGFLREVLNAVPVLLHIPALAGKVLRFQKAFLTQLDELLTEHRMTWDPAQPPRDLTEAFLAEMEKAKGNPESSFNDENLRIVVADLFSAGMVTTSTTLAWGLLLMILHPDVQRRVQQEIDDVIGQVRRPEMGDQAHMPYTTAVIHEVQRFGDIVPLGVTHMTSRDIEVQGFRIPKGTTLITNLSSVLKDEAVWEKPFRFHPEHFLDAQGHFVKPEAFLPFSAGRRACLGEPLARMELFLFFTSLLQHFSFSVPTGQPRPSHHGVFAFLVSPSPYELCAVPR

Cn1nnc2c(C(N)=O)ncn2c1=O
inactive: Potency [1] | max activation [2] -4.63% | Potency [3] | Potency [4] | Potency [5] | Potency [6] | Potency [7] | Potency [8]

Cc1c(NC(=O)c2cccnc2)c(=O)n(-c2ccccc2)n1C
inactive: Potency [1] | max activation [2] -1.68% | Potency [3] | Potency [4] | Potency [5] | Potency [6] | Potency [7] | Potency [8]

O=NN(CCCl)C(=O)NC1CCCCC1
inactive: Potency [1] | max activation [2] -2.8% | Potency [3] | Potency [4] | Potency [9] | Potency [5] | Potency [6] | Potency [7] | Potency [8]

O=C(CN1CCNCC1)NC1CCCCC1
inactive: Potency [1] | max activation [2] -3.24% | Potency [3] | Potency [4] | Potency [9] | Potency [6] | Potency [7] | Potency [8]

CC(C)Cn1cnc2c1c(=O)n(C)c(=O)n2C
inactive: Potency [1] | max activation [2] 0.329% | Potency [3] | Potency [4] | Potency [9] | Potency [7] | Potency [8]
active: Potency [6] 15.5 µM

CCNC(=O)NCc1cccc(Cl)c1
inactive: Potency [1] | max activation [2] -1.55% | Potency [3] | Potency [4] | Potency [9] | Potency [5] | Potency [6]

CC(C)NCC(O)c1ccc2ccccc2c1 (stereo not given)
inactive: Potency [1] | max activation [2] -0.315% | Potency [3] | Potency [9] | Potency [5] | Potency [7] | Potency [8]
active: Potency [4] 2.19 µM | Potency [6] 15.5 µM

NCc1ccc(S(N)(=O)=O)cc1
inactive: Potency [1] | max activation [2] -0.0614% | Potency [3] | Potency [4] | Potency [6] | Potency [7] | Potency [8]

CCOC(CN1CCN(CC(C)C(=O)c2ccccc2)CC1)c1ccccc1 (stereo not given)
active: Potency [1] 14.6 µM | Potency [3] 10 µM | Potency [4] 0.213 µM
inactive: max activation [2] 1.41% | activity change, negative = inhibition [6] 12.6% [at 23.6 µM] | activity change, negative = inhibition [8] 51.9% [at 23.6 µM]

O=C(NCN1CCOCC1)c1cnccn1
inactive: Potency [1] | max activation [2] -1.75% | Potency [3] | Potency [4] | Potency [5] | Potency [6] | Potency [7] | Potency [8]

Cn1c(=O)c2[nH]c(Br)nc2n(C)c1=O
inactive: Potency [1] | max activation [2] -2.17% | Potency [3] | Potency [4] | Potency [9] | Potency [5] | Potency [7] | Potency [8]
active: Potency [6] 24.5 µM

CC(C)=CCC[C@@](C)(O)[C@H]1CC=C(C)CC1
active: Potency [1] 29.8 µM | Potency [9] 8.71 µM | Potency [5] 17.4 µM
inactive: max activation [2] 1.39% | Potency [3] | Potency [4] | Potency [7]

N#CCC(=O)NN
inactive: Potency [1] | max activation [2] -4.95% | Potency [3] | Potency [4] | Potency [6] | Potency [7] | Potency [8]

CN1C[C@@H]2C[C@H]1CN2c1cc2c(cc1F)c(=O)c(C(=O)O)cn2C1CC1
inactive: activation [1] -18.6% [at 19 µM] | max activation [2] -1.05% | Potency [3] | activity change, negative = inhibition [4] 4.43% [at 23.6 µM] | activity change, negative = inhibition [9] 35.3% [at 23.6 µM] | activity change, negative = inhibition [5] 8.53% [at 23.6 µM] | activity change, negative = inhibition [6] -8.84% [at 23.6 µM] | activity change, negative = inhibition [7] 0.182% [at 15.8 µM] | activity change, negative = inhibition [8] 4.83% [at 23.6 µM]

COc1cc2c(cc1OC)C(=O)C(CC1CCN(Cc3ccccc3)CC1)C2 (stereo not given)
inactive: Potency [1] | max activation [2] -1.76%

CC1(C)O[C@H]2CC(=O)OC[C@]23[C@H]2CC[C@@]4(C)[C@H](c5ccoc5)OC(=O)[C@H]5O[C@]54[C@]2(C)C(=O)C[C@@H]13
inactive: Potency [1] | max activation [2] 5.81% | Potency [3] | Potency [4] | Potency [9] | Potency [5] | Potency [6] | Potency [7]

CC(=O)Nc1ccc(OC(=O)c2ccccc2OC(C)=O)cc1
inactive: Potency [1] | max activation [2] 1.26% | Potency [3] | Potency [9] | Potency [5] | Potency [7] | Potency [8]

CN(C)CCOC(=O)C(c1ccccc1)C1(O)CCCC1 (stereo not given)
inactive: Potency [1] | max activation [2] 3.01% | Potency [3] | Potency [5] | Potency [6] | Potency [7] | Potency [8]

CN(C)CC/C=C1/c2ccccc2COc2ccc(CC(=O)O)cc21
inactive: Potency [1] | max activation [2] -3.17% | Potency [3] | Potency [4] | Potency [9] | Potency [6] | Potency [8]

CC(C)OC(=O)OCOP(=O)(CO[C@H](C)Cn1cnc2c(N)ncnc21)OCOC(=O)OC(C)C
inactive: Potency [1] | max activation [2] -6.83% | Potency [3] | Potency [4] | Potency [9] | Potency [6] | Potency [7]

CC1=C(C(=O)O)N2C(=O)[C@@H](NC(=O)[C@H](N)c3ccccc3)[C@H]2SC1
inactive: Potency [1] | max activation [2] -2.36% | Potency [3]

O=C(O)[C@H](O)c1ccccc1
inactive: Potency [1] | max activation [2] -3.01% | Potency [3] | Potency [4] | Potency [6] | Potency [7] | Potency [8]

CCC[C@@H]1C[C@@H](C(=O)N[C@@H]([C@H]2O[C@H](SC)[C@H](O)[C@@H](O)[C@H]2O)[C@@H](C)O)N(C)C1
inactive: Potency [1] | max activation [2] 0.287% | Potency [3] | Potency [4] | Potency [5] | Potency [6] | Potency [8]

NC(=O)[C@@H]1CSSCCC(=O)N[C@@H](CCCCN=C(N)N)C(=O)NCC(=O)N[C@@H](CC(=O)O)C(=O)N[C@@H](Cc2c[nH]c3ccccc23)C(=O)N2CCC[C@H]2C(=O)N1 ([Mpa][hArg]GDWPC-NH2; disulfide 1-7)
inactive: Potency [1] | max activation [2] -0.95% | Potency [3] | Potency [4] | Potency [5] | Potency [6] | Potency [7] | Potency [8]

CN(C)CCCO[C@@H]1[C@H]2OC(C)(C)O[C@H]2O[C@@H]1C(O)CO (stereo not given in full)
inactive: Potency [1] | max activation [2] -3.96% | Potency [3] | Potency [4] | Potency [9] | Potency [5] | Potency [6] | Potency [7] | Potency [8]

C#CCN[C@@H]1CCc2ccccc21
active: Potency [4] 27.5 µM | Potency [6] 5.12 µM
inactive: Potency [1] | max activation [2] -3.04% | Potency [3] | Potency [9] | Potency [5] | Potency [8]
